Reference: paper PMC5540273 (PLoS ONE, 2017)
Where two headings read alike, the source gives them in different places.

Assays:
[1] = test system: SRPK2; conditions: concentration: 1 μM, replicates: in singlicate; n = 1
[2] = test system: SRPK3; conditions: concentration: 1 μM, replicates: in singlicate; n = 1
[3] = test system: STK16; conditions: concentration: 1 μM, replicates: in singlicate; n = 1
[4] = test system: STK33; conditions: concentration: 1 μM, replicates: in singlicate; n = 1
[5] = test system: STK35; conditions: concentration: 1 μM, replicates: in singlicate; n = 1
[6] = test system: STK36; conditions: concentration: 1 μM, replicates: in singlicate; n = 1
[7] = test system: STK39; conditions: concentration: 1 μM, replicates: in singlicate; n = 1
[8] = test system: SYK; conditions: concentration: 1 μM, replicates: in singlicate; n = 1
[9] = test system: SgK110; conditions: concentration: 1 μM, replicates: in singlicate; n = 1
[10] = test system: T1, TAK1; conditions: concentration: 1 μM, replicates: in singlicate; n = 1
T1 construct: gene MAP3K7

[11] = test system: TAOK1; conditions: concentration: 1 μM, replicates: in singlicate; n = 1
[12] = test system: TAOK2; conditions: concentration: 1 μM, replicates: in singlicate; n = 1
[13] = test system: TAOK3; conditions: concentration: 1 μM, replicates: in singlicate; n = 1
[14] = test system: TBK1; conditions: concentration: 1 μM, replicates: in singlicate; n = 1
[15] = test system: TEC; conditions: concentration: 1 μM, replicates: in singlicate; n = 1
[16] = test system: TESK1; conditions: concentration: 1 μM, replicates: in singlicate; n = 1
[17] = test system: TGFBR1; conditions: n = 1
[18] = test system: TGFBR2; conditions: concentration: 1 μM, replicates: in singlicate; n = 1
[19] = test system: TIE1; conditions: concentration: 1 μM, replicates: in singlicate; n = 1
[20] = test system: T2, TIE2; conditions: concentration: 1 μM, replicates: in singlicate; n = 1
T2 construct: gene TEK

[21] = concentration: 1 μM, replicates: in singlicate
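Note: KINOMEscan kinase panel screen.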

O=c1cc(N2CCOCC2)nc2n(Cc3ccccc3F)ccn12 [GSK2297428]
%Inh [1]: 0% | %Inh [2]: 0% | %Inh [3]: 0% | %Inh [4]: 0% | %Inh [5]: 0% | %Inh [6]: 0% | %Inh [7]: 0% | %Inh [8]: 21% | %Inh [9]: 0% | %Inh [10]: 0% | %Inh [11]: 0% | %Inh [12]: 0% | %Inh [13]: 0% | %Inh [14]: 15% | %Inh [15]: 0% | %Inh [16]: 3% | %Inh [17, 21]: 0% | %Inh [18]: 0% | %Inh [19]: 0% | %Inh [20]: 0%

O=C1NC(=O)C(c2ccc(Cl)cc2)=C1Nc1cccc(Cl)c1 [SB-317651]
%Inh [1]: 3% | %Inh [2]: 8% | %Inh [3]: 0% | %Inh [4]: 0% | %Inh [5]: 0% | %Inh [6]: 2% | %Inh [7]: 17% | %Inh [8]: 0% | %Inh [9]: 0% | %Inh [10]: 34% | %Inh [11]: 15% | %Inh [12]: 2% | %Inh [13]: 15% | %Inh [14]: 15% | %Inh [15]: 0% | %Inh [16]: 22% | %Inh [17, 21]: 0% | %Inh [18]: 8% | %Inh [19]: 0% | %Inh [20]: 6%

CNCc1ccc2nc(NC(=O)c3ccc(C(C)(C)C)cc3)cn2c1
%Inh [1]: 5% | %Inh [2]: 0% | %Inh [3]: 0% | %Inh [4]: 1% | %Inh [5]: 0% | %Inh [6]: 11% | %Inh [7]: 42% | %Inh [8]: 2% | %Inh [9]: 9% | %Inh [10]: 20% | %Inh [11]: 100% | %Inh [12]: 22% | %Inh [13]: 93.2% | %Inh [14]: 0% | %Inh [15]: 2% | %Inh [16]: 0% | %Inh [17, 21]: 3% | %Inh [18]: 2% | %Inh [19]: 6% | %Inh [20]: 4%

CS(=O)(=O)CCNCc1nc(-c2ccc3ncnc(Nc4ccc5c(cnn5Cc5ccccc5)c4)c3c2)cs1.Cl.Cl [GW569716]
%Inh [1]: 33% | %Inh [2]: 9% | %Inh [3]: 0% | %Inh [4]: 0% | %Inh [5]: 0% | %Inh [6]: 0% | %Inh [7]: 0% | %Inh [8]: 13% | %Inh [9]: 0% | %Inh [10]: 0% | %Inh [11]: 0% | %Inh [12]: 0% | %Inh [13]: 0% | %Inh [14]: 0% | %Inh [15]: 0% | %Inh [16]: 21% | %Inh [17, 21]: 27% | %Inh [18]: 0% | %Inh [19]: 0% | %Inh [20]: 0%

COc1cccc(CNC(=O)NC2CCN(c3ccnc(Nc4ccc(F)cc4)n3)C2)c1 (stereo not shown) [GSK1379723]
%Inh [1]: 0% | %Inh [2]: 16% | %Inh [3]: 10% | %Inh [4]: 0% | %Inh [5]: 5% | %Inh [6]: 0% | %Inh [7]: 10% | %Inh [8]: 18% | %Inh [9]: 1% | %Inh [10]: 0% | %Inh [11]: 0% | %Inh [12]: 0% | %Inh [13]: 0% | %Inh [14]: 0% | %Inh [15]: 7% | %Inh [16]: 100% | %Inh [17, 21]: 21% | %Inh [18]: 0% | %Inh [19]: 24% | %Inh [20]: 0%

COc1ccc2cc(-c3nc(-c4ccccc4C(C)C)[nH]c3-c3ccncc3)ccc2c1 [SB-660566]
%Inh [1]: 0% | %Inh [2]: 0% | %Inh [3]: 9% | %Inh [4]: 0% | %Inh [5]: 38% | %Inh [6]: 41% | %Inh [7]: 31% | %Inh [8]: 10% | %Inh [9]: 0% | %Inh [10]: 0% | %Inh [11]: 0% | %Inh [12]: 0% | %Inh [13]: 0% | %Inh [14]: 0% | %Inh [15]: 17% | %Inh [16]: 32% | %Inh [17, 21]: 80% | %Inh [18]: 42% | %Inh [19]: 69% | %Inh [20]: 97%

CCn1c(-c2ccccc2)nc2cnccc21 [SB-733416]
%Inh [1]: 0% | %Inh [2]: 5% | %Inh [3]: 0% | %Inh [4]: 0% | %Inh [5]: 7% | %Inh [6]: 0% | %Inh [7]: 8% | %Inh [8]: 17% | %Inh [9]: 0% | %Inh [10]: 0% | %Inh [11]: 0% | %Inh [12]: 0% | %Inh [13]: 1% | %Inh [14]: 0% | %Inh [15]: 0% | %Inh [16]: 9% | %Inh [17, 21]: 0% | %Inh [18]: 8% | %Inh [19]: 0% | %Inh [20]: 0%

Cc1ccc(NC(=O)Nc2ccc(Cl)cc2)cc1-c1ccc(C(=O)Nc2ccncc2)cc1 [GSK1398472]
%Inh [1]: 0% | %Inh [2]: 46% | %Inh [3]: 0% | %Inh [4]: 0% | %Inh [5]: 0% | %Inh [6]: 1% | %Inh [7]: 0% | %Inh [8]: 31% | %Inh [9]: 10% | %Inh [10]: 0% | %Inh [11]: 0% | %Inh [12]: 0% | %Inh [13]: 0% | %Inh [14]: 8% | %Inh [15]: 0% | %Inh [16]: 54% | %Inh [17, 21]: 3% | %Inh [18]: 0% | %Inh [19]: 0% | %Inh [20]: 0%

CCc1ccc(-c2ccc3c(c2)-c2n[nH]cc2S(=O)(=O)N3C)cc1
%Inh [1]: 14% | %Inh [2]: 0% | %Inh [3]: 0% | %Inh [4]: 0% | %Inh [5]: 15% | %Inh [6]: 0% | %Inh [7]: 0% | %Inh [8]: 19% | %Inh [9]: 0% | %Inh [10]: 0% | %Inh [11]: 0% | %Inh [12]: 27% | %Inh [13]: 0% | %Inh [14]: 0% | %Inh [15]: 0% | %Inh [16]: 15% | %Inh [17, 21]: 0% | %Inh [18]: 0% | %Inh [19]: 0% | %Inh [20]: 20%

Cc1ccccc1-c1cc(-c2c[nH]nc2-c2ccccn2)ccn1 [GW680061]
%Inh [1]: 3% | %Inh [2]: 4% | %Inh [3]: 0% | %Inh [4]: 0% | %Inh [5]: 0% | %Inh [6]: 0% | %Inh [7]: 10% | %Inh [8]: 36% | %Inh [9]: 0% | %Inh [10]: 0% | %Inh [11]: 0% | %Inh [12]: 0% | %Inh [13]: 0% | %Inh [14]: 0% | %Inh [15]: 15% | %Inh [16]: 24% | %Inh ([17]; 1 µM): 5% | %Inh [18]: 0% | %Inh [19]: 6% | %Inh [20]: 0%

CNc1nc(-c2ccc3c(N)n[nH]c3c2)cc(N2C[C@@H](C(=O)Nc3ccccc3)CC[C@H]2C)n1 [GSK2298859]
%Inh [1]: 29% | %Inh [2]: 0% | %Inh [3]: 13% | %Inh [4]: 9% | %Inh [5]: 0% | %Inh [6]: 0% | %Inh [7]: 6% | %Inh [8]: 16% | %Inh [9]: 0% | %Inh [10]: 0% | %Inh [11]: 0% | %Inh [12]: 0% | %Inh [13]: 0% | %Inh [14]: 14% | %Inh [15]: 4% | %Inh [16]: 24% | %Inh [17, 21]: 12% | %Inh [18]: 0% | %Inh [19]: 0% | %Inh [20]: 0%
